Common to all, as to assay: DAPPL (digital affinity profiling via proximity ligation, sequencing); 10 mM Tris-HCl pH 7.5, 50 mM NaCl, 1 mM DTT, 4% glycerol, room temperature, 30 min; GST-TFs on glutathione beads, 16-mer random dsDNA library, 0.1% formaldehyde crosslink after washing; high values mean tight binding
Common to all, as to details: protein: recombinant; tags: N-terminal GST; dsDNA, one strand shown

One test deals with T1, ELK4 (Homo sapiens, UniProt P28324-2 1-405).
T1 sequence: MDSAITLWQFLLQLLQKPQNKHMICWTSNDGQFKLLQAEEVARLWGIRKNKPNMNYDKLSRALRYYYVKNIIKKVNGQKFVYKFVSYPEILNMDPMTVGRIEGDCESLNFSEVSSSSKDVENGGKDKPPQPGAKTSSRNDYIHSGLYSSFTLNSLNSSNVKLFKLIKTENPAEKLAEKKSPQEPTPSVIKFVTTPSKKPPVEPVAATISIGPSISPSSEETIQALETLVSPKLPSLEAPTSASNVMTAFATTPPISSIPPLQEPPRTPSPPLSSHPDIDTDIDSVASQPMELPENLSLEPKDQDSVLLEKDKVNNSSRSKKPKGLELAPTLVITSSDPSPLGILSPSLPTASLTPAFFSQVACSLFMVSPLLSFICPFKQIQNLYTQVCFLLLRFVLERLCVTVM
The essentials:
(§1)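 GST fusions of human transcription factors were expressed in yeast and captured with glutathione beads. Once given DNA barcodes and pooled alongside a tag-only sample, they were incubated for 30 min at room temperature with 200 nmole of a random double-stranded 16-mer DNA library in Tris/NaCl/DTT/glycerol buffer, then washed, crosslinked (0.1% formaldehyde), proximity-ligated, PCR-amplified and sequenced on an Illumina NextSeq500. The binding signal of each hexamer is its read frequency for a factor divided by its frequency for the tag-only sample.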

The next test has as its target T2, ETV2 (Homo sapiens, UniProt O00321 1-342).
T2 sequence: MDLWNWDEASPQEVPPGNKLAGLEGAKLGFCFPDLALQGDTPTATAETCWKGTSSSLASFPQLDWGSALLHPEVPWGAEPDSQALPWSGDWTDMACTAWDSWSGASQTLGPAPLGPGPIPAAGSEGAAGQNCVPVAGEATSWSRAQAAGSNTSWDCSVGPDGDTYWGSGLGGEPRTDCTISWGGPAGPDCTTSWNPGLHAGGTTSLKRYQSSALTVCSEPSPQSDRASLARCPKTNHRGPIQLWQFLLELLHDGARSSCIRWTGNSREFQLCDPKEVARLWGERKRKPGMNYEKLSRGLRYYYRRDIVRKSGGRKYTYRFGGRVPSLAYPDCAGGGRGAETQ
The essentials:
as §1

The target of another test is T3, ELF3 (Homo sapiens, UniProt P78545 1-371).
T3 sequence: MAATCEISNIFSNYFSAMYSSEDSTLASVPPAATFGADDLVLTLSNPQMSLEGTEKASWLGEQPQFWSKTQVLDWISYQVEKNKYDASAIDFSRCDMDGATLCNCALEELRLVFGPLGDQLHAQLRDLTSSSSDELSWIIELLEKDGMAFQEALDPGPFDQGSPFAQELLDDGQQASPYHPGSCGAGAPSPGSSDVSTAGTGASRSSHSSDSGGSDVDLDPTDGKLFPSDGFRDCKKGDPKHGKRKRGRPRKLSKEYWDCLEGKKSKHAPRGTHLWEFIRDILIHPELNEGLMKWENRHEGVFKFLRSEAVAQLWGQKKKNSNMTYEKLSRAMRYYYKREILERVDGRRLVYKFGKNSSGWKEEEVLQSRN
In a few lines:
as §1

The target of the next test is ETV1 (Homo sapiens, UniProt P50549 1-477). The essentials:
as §1

Another test addresses T4, ERF (Homo sapiens, UniProt P50548 1-548).
T4 sequence: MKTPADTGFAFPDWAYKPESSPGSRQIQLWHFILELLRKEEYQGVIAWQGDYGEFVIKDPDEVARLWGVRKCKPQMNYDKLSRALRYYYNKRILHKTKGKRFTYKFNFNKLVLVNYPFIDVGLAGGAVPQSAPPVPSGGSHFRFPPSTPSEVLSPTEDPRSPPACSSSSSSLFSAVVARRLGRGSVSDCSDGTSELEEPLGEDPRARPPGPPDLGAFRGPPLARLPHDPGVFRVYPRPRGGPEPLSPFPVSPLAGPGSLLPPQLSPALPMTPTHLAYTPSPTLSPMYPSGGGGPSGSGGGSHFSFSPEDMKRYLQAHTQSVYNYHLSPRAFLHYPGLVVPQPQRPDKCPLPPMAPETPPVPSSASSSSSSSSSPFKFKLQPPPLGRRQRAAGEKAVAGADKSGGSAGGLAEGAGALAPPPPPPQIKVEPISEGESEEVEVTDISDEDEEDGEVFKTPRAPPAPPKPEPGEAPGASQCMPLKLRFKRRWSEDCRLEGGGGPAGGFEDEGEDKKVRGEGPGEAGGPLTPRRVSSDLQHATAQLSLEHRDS
The essentials:
as §1

The next test concerns the target T5, ETV3L (Homo sapiens, UniProt Q6ZN32 1-361).
T5 sequence: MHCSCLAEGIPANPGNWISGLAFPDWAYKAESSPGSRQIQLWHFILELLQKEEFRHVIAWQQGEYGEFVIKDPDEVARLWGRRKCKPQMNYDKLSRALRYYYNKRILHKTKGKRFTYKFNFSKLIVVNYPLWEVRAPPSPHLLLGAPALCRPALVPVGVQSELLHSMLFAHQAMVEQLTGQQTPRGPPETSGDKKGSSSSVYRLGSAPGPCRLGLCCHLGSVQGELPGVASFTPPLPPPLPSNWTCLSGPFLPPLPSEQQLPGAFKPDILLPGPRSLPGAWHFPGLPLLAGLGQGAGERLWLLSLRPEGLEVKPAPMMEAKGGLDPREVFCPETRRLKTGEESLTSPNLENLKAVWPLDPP
The essentials:
as §1

The next test concerns the target T6, ETS2 (Homo sapiens, UniProt P15036 1-469).
T6 sequence: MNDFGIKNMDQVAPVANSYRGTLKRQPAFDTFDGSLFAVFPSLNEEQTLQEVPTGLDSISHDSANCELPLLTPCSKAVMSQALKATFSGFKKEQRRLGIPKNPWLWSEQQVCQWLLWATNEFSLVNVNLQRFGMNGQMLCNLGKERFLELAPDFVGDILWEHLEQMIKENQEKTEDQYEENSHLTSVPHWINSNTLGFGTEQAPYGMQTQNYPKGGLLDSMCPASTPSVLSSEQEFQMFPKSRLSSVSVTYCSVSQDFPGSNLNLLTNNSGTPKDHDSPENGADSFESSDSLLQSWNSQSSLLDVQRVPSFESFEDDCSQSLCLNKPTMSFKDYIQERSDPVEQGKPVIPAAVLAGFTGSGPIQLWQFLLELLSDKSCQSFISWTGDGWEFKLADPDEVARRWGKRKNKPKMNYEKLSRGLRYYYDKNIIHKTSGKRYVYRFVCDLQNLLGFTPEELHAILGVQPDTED
In a few lines:
as §1

The next test addresses T7, ETV7 (Homo sapiens, UniProt Q9Y603 1-341).
T7 sequence: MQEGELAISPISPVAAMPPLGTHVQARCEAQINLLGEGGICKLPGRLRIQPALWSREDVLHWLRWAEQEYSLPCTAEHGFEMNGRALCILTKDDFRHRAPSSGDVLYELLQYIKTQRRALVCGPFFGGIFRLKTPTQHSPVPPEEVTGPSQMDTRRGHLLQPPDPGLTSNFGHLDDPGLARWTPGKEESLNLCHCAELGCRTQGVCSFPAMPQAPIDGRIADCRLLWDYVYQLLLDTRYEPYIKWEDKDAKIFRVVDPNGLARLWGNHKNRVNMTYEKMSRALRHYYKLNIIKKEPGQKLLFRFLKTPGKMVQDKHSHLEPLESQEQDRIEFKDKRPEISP
In a few lines: as §1

In the next test the target is T8, ETV3 (Homo sapiens, UniProt P41162-2 1-143).
T8 sequence: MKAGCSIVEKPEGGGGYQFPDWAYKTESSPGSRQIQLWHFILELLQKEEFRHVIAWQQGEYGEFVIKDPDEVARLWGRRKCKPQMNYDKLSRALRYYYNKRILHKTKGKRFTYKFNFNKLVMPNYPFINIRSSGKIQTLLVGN
The essentials:
as §1

For the next test, the target named is ETV6 (Homo sapiens, UniProt P41212 1-452). In a few lines:
as §1

Sequence of ETV6 (P41212 whole entry): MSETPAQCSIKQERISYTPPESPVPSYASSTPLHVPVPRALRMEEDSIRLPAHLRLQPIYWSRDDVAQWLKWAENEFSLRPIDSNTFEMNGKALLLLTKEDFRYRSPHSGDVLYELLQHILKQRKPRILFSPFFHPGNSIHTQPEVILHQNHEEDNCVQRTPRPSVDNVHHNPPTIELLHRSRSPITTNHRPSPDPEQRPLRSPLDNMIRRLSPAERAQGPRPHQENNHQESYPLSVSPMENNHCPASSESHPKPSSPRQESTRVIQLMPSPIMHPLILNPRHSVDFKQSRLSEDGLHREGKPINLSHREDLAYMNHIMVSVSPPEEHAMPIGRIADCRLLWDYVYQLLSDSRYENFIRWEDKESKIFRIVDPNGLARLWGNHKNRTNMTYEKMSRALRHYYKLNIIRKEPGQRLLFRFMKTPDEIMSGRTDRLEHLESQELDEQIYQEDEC
Sequence of ETV1 (P50549 whole entry): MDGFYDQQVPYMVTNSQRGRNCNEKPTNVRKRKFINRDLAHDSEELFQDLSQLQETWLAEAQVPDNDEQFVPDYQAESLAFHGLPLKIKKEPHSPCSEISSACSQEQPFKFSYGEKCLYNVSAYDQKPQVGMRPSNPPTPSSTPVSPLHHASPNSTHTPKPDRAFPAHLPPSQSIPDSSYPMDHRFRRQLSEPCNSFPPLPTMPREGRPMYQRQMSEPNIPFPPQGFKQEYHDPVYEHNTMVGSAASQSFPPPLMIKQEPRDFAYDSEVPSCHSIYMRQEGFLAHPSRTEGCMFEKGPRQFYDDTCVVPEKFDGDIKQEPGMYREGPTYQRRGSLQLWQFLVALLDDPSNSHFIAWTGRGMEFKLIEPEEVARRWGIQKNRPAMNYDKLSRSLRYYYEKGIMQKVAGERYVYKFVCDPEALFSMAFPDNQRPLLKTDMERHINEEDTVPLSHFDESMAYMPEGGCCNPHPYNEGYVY

Regarding GCCTGC, the binding signal was 1.18 fold enrichment (6-mer frequency, TF over GST control) in the test with ELK4; 1.15 fold enrichment (6-mer frequency, TF over GST control) with ETV2; 1.13 fold enrichment (6-mer frequency, TF over GST control) with ELF3; 1.18 fold enrichment (6-mer frequency, TF over GST control) with ETV1; 1.05 fold enrichment (6-mer frequency, TF over GST control) with ERF; 1.17 fold enrichment (6-mer frequency, TF over GST control) with ETV3L. Also, the binding signal is 1.05 fold enrichment (6-mer frequency, TF over GST control) in the test with ETS2; 1.13 fold enrichment (6-mer frequency, TF over GST control) in the test with ETV7; 1.03 fold enrichment (6-mer frequency, TF over GST control) in the test with ETV3; 1.05 fold enrichment (6-mer frequency, TF over GST control) with ETV6.

Source of the values: paper PMC7862700, “An all-to-all approach to the identification of sequence-specific readers for epigenetic DNA modifications on cytosine”.
